# Assay results reported in PubChem BioAssay.
# The source made the active and inactive calls. Cut-off read from the data, not from the text of the source, unless noted: active = inhibition above about 80%; inactive = the rest.
# Tests used:
# [1] = sensitizers of A549 cells to miR-34 induction, primary screen, imaging, A549 dox-inducible miR-34, nuclei and caspase counts (AID 1347080;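 active = compounds whose cell count with miR-34 switched on is under 0.7 times the count with it off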); details: A549 miR-34 inducible, Hoechst nuclei count, 48 h
# [2] = survival rescue of mitochondrial mutant cells in low glucose, primary screen, MELAS cybrids, Rieske KO mouse fibroblasts, CellTiter-Glo (AID 1508586;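 active = mean z-score across replicates of 1.96 or higher in either the MELAS or the Rieske mutant cell line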;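 note: z relative to plate mean and SD of compound and empty wells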)
# [3] = LFS_MB_P medulloblastoma growth inhibition, cell-based, chromothripsis tumors, cisplatin or BGB combos (AID 1671449); details: LFS_MB_P medulloblastoma cells;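 note: cells exposed for 96 hours; 0% = vehicle DMSO and 100% = killing by high DMSO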
# [4] = HDN33 neuroblastoma growth inhibition, cell-based, chromothripsis tumors, cisplatin or BGB combos (AID 1671450); details: HDN33 neuroblastoma cells, stronger effect = higher value;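 note: cells exposed to compound for four days; 0% = vehicle DMSO and 100% = cell killing by high DMSO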
# [5] = ICB984 medulloblastoma cell growth inhibition, synergistic combos for chromothripsis tumors, cisplatin or BGB combos (AID 1671451; call rule not given here;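 note: cells exposed for 96 hours before readout; 0% = vehicle DMSO and 100% = killing by high DMSO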); details: ICB984 medulloblastoma cells, drug combinations, stronger effect = higher value
# [6] = LFS_MB_1R medulloblastoma cell growth inhibition, synergistic combos for chromothripsis tumors, cisplatin or BGB combos (AID 1671452); details: LFS_MB_1R medulloblastoma cells, stronger effect = higher value;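 note: cells exposed for 96 hours before readout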
# [7] = HTB85 osteosarcoma cell growth inhibition, synergistic combos for chromothripsis tumors, BGB or cisplatin IC20 combos (AID 1671453); details: HTB85 osteosarcoma cells, drug combinations, stronger effect = higher value;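 note: cells exposed for 96 hours before readout; 0% = vehicle DMSO and 100% = high DMSO killing control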
# [8] = CRL2098 osteosarcoma cell growth inhibition, synergistic combos for chromothripsis tumors, BGB or cisplatin IC20 combos (AID 1671454); details: CRL2098 osteosarcoma cells, drug combinations, stronger effect = higher value;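 note: cells exposed for 96 h before readout; 0% = vehicle DMSO and 100% = killing by high DMSO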
# [9] = HD-MB03 medulloblastoma cell growth inhibition, synergistic combos for chromothripsis tumors, BGB or cisplatin IC20 combos (AID 1671455; in the data active = inhibition above about 83%;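 note: 0% = vehicle DMSO and 100% = high DMSO as cytotoxic control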); details: HD-MB03 medulloblastoma cells, stronger effect = higher value
# [10] = UWB1.289 ovarian carcinoma cell growth inhibition, synergistic combos for chromothripsis tumors, BGB or cisplatin combos (AID 1671456); details: UWB1.289 ovarian carcinoma cells, stronger effect = higher value;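 note: cells exposed to compound for four days; 0% = vehicle DMSO and 100% = killing by high DMSO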
# [11] = LFS_MB_2R medulloblastoma cell growth inhibition, synergistic combos for chromothripsis tumors, cisplatin combos (AID 1671457); details: LFS_MB_2R medulloblastoma cells, stronger effect = higher value;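 note: cells exposed to compound for four days before readout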
# [12] = MDA-MB-436 breast carcinoma cell growth inhibition, synergistic combos for chromothripsis tumors, BGB or cisplatin combos (AID 1671458; call rule not given here;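 note: cells exposed for 96 hours; 0% = vehicle DMSO and 100% = killing by high DMSO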); details: MDA-MB-436 breast carcinoma growth inhibition, drug combinations, stronger effect = higher value
# [13] = UWB1.289_BRCA1 ovarian cancer growth, cell-based, BGB or cisplatin combinations (AID 1671459); details: UWB1.289 BRCA1 ovarian carcinoma, drug combinations, stronger effect = higher value
# [14] = human astrocyte viability loss, single and combined drugs, cytotoxicity control for chromothriptic childhood tumor combination screen, cell-based, BGB or cisplatin IC20 combos (AID 1671460); details: Human astrocytes, drug combinations, stronger effect = higher value;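 note: cells exposed to compounds for 96 hours before viability readout; 0% = vehicle and 100% = killing control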
# [15] = growth inhibition of BT084 medulloblastoma cells, cell-based, ICGC_MB145, cisplatin and BGB IC40 combos (AID 1671461); details: drug combinations, stronger effect = higher value;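 note: cells exposed to drugs for 96 hours; 0% = vehicle DMSO and 100% = high DMSO full killing control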
# [16] = growth inhibition of RCMB18 medulloblastoma cells, cell-based, cisplatin and BGB IC40 combos (AID 1671462); details: stronger effect = higher value;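 note: cells exposed to compound for four days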
# [17] = growth inhibition of CRL1545 osteosarcoma cells, cell-based, cisplatin and BGB IC20 combos (AID 1671464); details: stronger effect = higher value;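 note: cells exposed to compound for 96 hours before readout; 0% = vehicle DMSO and 100% = high DMSO killing control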
# [18] = hESC survival regulators, cell-based (AID 493140; call rule not given here;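 note: cells exposed to compounds for four days before counting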); details: human embryonic stem cell survival screen; stronger effect = higher value
# [19] = liver-stage malaria parasite growth inhibition, primary screen, cell-based, HepG2, luciferase luminescence, HepG2 viability (AID 624349; in the data active = parasite load remaining mostly below about 12%, no sharp cut-off; inactive = mostly above about 10%;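 note: 100% = mean of DMSO negative control wells on the same plate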); details: P. berghei liver stage in HepG2, luciferase luminescence, concentration not given here; parasite load remaining: stronger effect = lower value; viability: measured here: HepG2 viability without parasites
# [20] = stronger effect = lower value, cell number ratio, induced over uninduced
# [21] = measured here: relative caspase fold change +Dox/-Dox
# [22] = measured here: total cells with miR-34 induction, stronger effect = lower value
# [23] = measured here: total cells without miR-34 induction
# [24] = MELAS cybrid survival, CellTiter-Glo 48 h, stronger effect = higher value
# [25] = Rieske KO mouse fibroblast survival, CellTiter-Glo 72 h
# [26] = measured here: combination with BGB IC40, at 0.05 µM
# [27] = measured here: with BGB IC20 combination, at 0.5 µM
# [28] = measured here: with cisplatin IC20 combination, at 0.5 µM
# [29] = measured here: combination with cisplatin, at 0.5 µM
# [30] = measured here: combination with cisplatin, at 5 µM
compound,measurement,setting,value
CC1CN(c2c(F)c(N)c3c(=O)c(C(=O)O)cn(C4CC4)c3c2F)CC(C)N1 (configuration not stated),fold change,[1]; [20],0.949 (inactive)
same,fold change,[1]; [21],1.47
same,cell count,[1]; [22],8380
same,cell count,[1]; [23],8840
same,z-score,[2]; [24],-0.385 (inactive)
same,z-score,[2]; [25],0.474
same,inhibition,"[3]; at 0.5 µM, stronger effect = higher value",-8.35% (inactive)
same,inhibition,"[3]; measured here: combination with BGB IC20, at 0.005 µM",-4.46%
same,inhibition,"[3]; measured here: combination with BGB IC40, at 0.005 µM",-31.5%
same,inhibition,[3]; [26],-15.2%
same,inhibition,"[3]; measured here: combination with cisplatin, at 0.5 µM, stronger effect = higher value",-6.19%
same,inhibition,"[3]; measured here: combination with cisplatin, at 5 µM, stronger effect = higher value",-16.6%
same,inhibition,"[4]; BGB combo, at 5 µM",12%
same,inhibition,[4]; at 0.5 µM,-0.91% (inactive)
same,inhibition,"[4]; cisplatin combo, at 5 µM",-6.01%
same,inhibition,[4]; [27],11.5%
same,inhibition,[4]; [28],-1.5%
same,inhibition,"[4]; single agent, at 5 µM",6.32%
same,inhibition,"[5]; BGB IC20 combo, at 0.005 µM",-1.67%
same,inhibition,"[5]; BGB IC40 combo, at 0.005 µM",11%
same,inhibition,"[5]; BGB IC40 combo, at 0.05 µM",-1.88%
same,inhibition,[5]; at 0.5 µM,7.87% (inactive)
same,inhibition,"[5]; cisplatin combo, at 0.05 µM",-1.88%
same,inhibition,"[5]; cisplatin combo, at 0.5 µM",11.3%
same,inhibition,"[5]; cisplatin combo, at 5 µM",13.8%
same,inhibition,"[5]; measured here: 5 uM single agent, at 5 µM",-29.6%
same,inhibition,[6]; at 0.5 µM,-11.6% (inactive)
same,inhibition,[6]; [26],17.7%
same,inhibition,[6]; [29],-11.6%
same,inhibition,[6]; [30],6.53%
same,inhibition,[7]; at 0.5 µM,-1.44% (inactive)
same,inhibition,"[7]; measured here: with BGB IC20, at 0.5 µM",-7.64%
same,inhibition,"[7]; measured here: with BGB IC20, at 5 µM",3.84%
same,inhibition,"[7]; measured here: with cisplatin IC20, at 0.5 µM",-9.9%
same,inhibition,"[7]; measured here: with cisplatin IC20, at 5 µM",-0.774%
same,inhibition,"[7]; single agent, at 5 µM",7.58%
same,inhibition,[8]; at 0.5 µM,10.8% (inactive)
same,inhibition,"[8]; measured here: combination with BGB at IC20, at 0.5 µM",-2.31%
same,inhibition,"[8]; measured here: combination with cisplatin at IC20, at 0.5 µM",38.8%
same,inhibition,[9]; at 0.5 µM,-2.01% (inactive)
same,inhibition,"[9]; measured here: combo with BGB at IC20, at 0.5 µM",-4.41%
same,inhibition,"[9]; measured here: combo with cisplatin at IC20, at 0.5 µM",2.33%
same,inhibition,[10]; at 0.5 µM,8.04% (inactive)
same,inhibition,"[10]; measured here: inhibition with BGB combination, at 0.05 µM",0.724%
same,inhibition,"[10]; measured here: inhibition with cisplatin combination, at 0.05 µM",-2.03%
same,inhibition,[11]; at 0.5 µM,-6.3% (inactive)
same,inhibition,[11]; [29],-7.26%
same,inhibition,[11]; [30],2.01%
same,inhibition,[12]; at 0.5 µM,-9.1% (inactive)
same,inhibition,"[12]; measured here: BGB combination, at 0.5 µM",-2.77%
same,inhibition,"[12]; measured here: BGB combination, at 5 µM",-17.3%
same,inhibition,"[12]; measured here: cisplatin combination, at 0.5 µM",-22.6%
same,inhibition,"[12]; measured here: cisplatin combination, at 5 µM",-5.2%
same,inhibition,"[13]; BGB combination, concentration series, at 5 µM",10.9%
same,inhibition,[13]; at 0.5 µM,7.45% (inactive)
same,inhibition,"[13]; cisplatin combination, concentration series, at 5 µM",7.13%
same,inhibition,[14]; at 0.5 µM,-1.22% (inactive)
same,inhibition,"[14]; measured here: combo with BGB IC20, at 0.5 µM",2.7%
same,inhibition,"[14]; measured here: combo with cisplatin IC20, at 0.5 µM",-10.7%
same,inhibition,[15]; at 0.5 µM,-22.6% (inactive)
same,inhibition,"[15]; cisplatin combination, at 0.5 µM",-28.7%
same,inhibition,"[15]; cisplatin combination, at 5 µM",-70.7%
same,inhibition,"[15]; measured here: BGB IC40 combination 0.05 uM, at 0.05 µM",2.3%
same,inhibition,"[15]; single agent, at 5 µM",-7.96%
same,inhibition,[16]; at 0.5 µM,-6.55% (inactive)
same,inhibition,"[16]; cisplatin combo, at 5 µM",2%
same,inhibition,"[16]; measured here: BGB IC40 combination, at 0.05 µM",11.2%
same,inhibition,[16]; [29],-22.2%
same,inhibition,"[16]; single agent, at 5 µM",-18.8%
same,inhibition,[17]; at 0.5 µM,-2.34% (inactive)
same,inhibition,[17]; [27],14.7%
same,inhibition,[17]; [28],-10.9%
same,inhibition,"[17]; single agent, at 0.05 µM",39.2%
same,inhibition,"[17]; single agent, at 5 µM",26.7%
CCCC1C(=O)N2C(N(C)C)=Nc3ccc(C)cc3N2C1=O (configuration not stated),survival,[18],9.17 (inactive)
same,parasite load remaining,[19],172% (inactive)
same,viability,[19],71.8%
same,fold change,[1]; [20],0.881 (inactive)
same,fold change,[1]; [21],0.721
same,cell count,[1]; [22],8830
same,cell count,[1]; [23],10000
same,z-score,[2]; [24],0.00688 (inactive)
same,z-score,[2]; [25],-0.91
CC1(C)S[C@@H]2[C@H](NC(=O)COc3ccccc3)C(=O)N2C1C(=O)O (some centres not stated) (tested in a mixture with another compound),survival,[18],4 (inactive)
same,parasite load remaining,[19],98.8% (inactive)
same,viability,[19],75.5%
same,fold change,[1]; [20],0.957 (inactive)
same,fold change,[1]; [21],0.818
same,cell count,[1]; [22],9020
same,cell count,[1]; [23],9430
same,z-score,[2]; [24],-0.168 (inactive)
same,z-score,[2]; [25],-0.00269
